# TWEAK Fn14 block = TWEAK-Fn14 signaling inhibition. 2% of 360,000 active. TWEAK-stimulated Fn14 reporter cells, luciferase luminescence, 8 h. inhibition, % at 10 µM; in the data active means inhibition above about 50%
# TROY NFkB inh = inhibitors of TROY-dependent NF-kB signaling; Q293 LMP1-TROYcd NF-kB luciferase reporter, 4 h; inhibition, % at 10 µM; 0.98% of 360,000 active; AID 1347056;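 active means compounds whose plate-normalised and pattern-corrected inhibition of the luciferase reporter signal at the single screening dose is 50% or more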
# Peg3 promoter = reduces Peg3 promoter-driven luciferase expression in HeLa. HeLa PEG-Prom luciferase reporter, luminescence, overnight. inhibition, % at 20 µM. AID 588405. 1.7% of 360,000 active;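 active means inhibition of at least 50% at 20 µM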
# KKLEB tox = reduces viability of KKLEB cystic fibrosis airway cells | AID 602141 | activity change (cytotoxicity), % at 5 µM | 0.36% of 360,000 active | KKLEB CF airway cells viability, ATPlite luminescence, overnight; stronger effect = lower value; cells stimulated with P. aeruginosa culture filtrate;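 active means corrected activity change at or below -50% at 5 µM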
# CF NFkB block = cystic fibrosis NF-kB activation inhibition; KKLEB NF-kB-GFP reporter, PAF-induced, GFP fluorescence overnight; inhibition, % at 5 µM; 0.86% of 360,000 active; AID 588850;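 active means at least 50% inhibition at 5 µM, scaled per plate between neutral and stimulator controls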;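 further: PAF is a Pseudomonas aeruginosa culture filtrate used as stimulus; plate controls were PAF-stimulated DMSO wells for no effect and unstimulated DMSO wells for full effect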
# HIF-2a inh = HIF-2a inhibition | 786-0 RCC cells HIF-2a reporter, luciferase luminescence, overnight | inhibition, % at 18.8 µM | 0.72% of 360,000 active | AID 624352;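 active means inhibition of the luminescence signal of 40% or more relative to plate controls, in a single-dose primary screen at 18.75 µM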
# * hit, by the source's call; . = no result shown. Sampled rows, rich in hits. Any-hit rate of the full collection: about 4%.
SMILES,TWEAK Fn14 block,TROY NFkB inh,Peg3 promoter,KKLEB tox,CF NFkB block,HIF-2a inh
Cc1cccc(C)c1NC(=O)C(C1CC1)n1c(=O)c(-c2ccco2)nc2ccccc21 (configuration not stated),.,.,.,.,.,12
S=C(NNc1ccnc2cc(Cl)ccc12)Nc1ccccc1Cl,64*,66*,5,-9,14,-39
Nc1[nH]nc2nc(N3CCCC3)nc(-c3ccccc3)c12,20,6,5,-7,14,18
C[N+](C)(CCOc1ccccc1)Cc1ccccc1,-19,2,7,5,-9,-2
N#Cc1ccsc1NC(=O)c1cccc([N+](=O)[O-])c1,-9,-11,-38,-6,16,-15
COc1ccc(C(=O)n2cc(C(C)=O)c3ccccc32)cc1,48,40,5,-9,37,3
CC(C)C(=O)N1CCN(c2ccccc2NC(=O)Cc2ccc(Cl)cc2)CC1,-23,11,10,-7,6,26
CN(C)S(=O)(=O)Oc1ccc(C(=O)Nc2cccc(C(F)(F)F)c2)cc1,54*,15,-26,-3,-6,-63
COc1ccc(-n2c(=S)[nH]c3cc(C(=O)Nc4cccc(C)c4)ccc3c2=O)cc1,-14,12,2,7,5,15
Cc1ccc(S(=O)(=O)N(CC(=O)N2CCCC2)C2CCCCC2)cc1,10,14,3,2,-7,3
COCCn1c(-c2ccc(SC)cc2)nc2c1c(=O)[nH]c(=O)n2CC(C)C,-6,-28,-60,0,10,-17
COc1ccc(NC(=O)c2cn(-c3ccccc3)nc2-c2cc3ccccc3o2)cc1,12,-32,-34,-4,6,-111
CCOc1ccc(C(=O)Nc2cccc(C)n2)cc1,63*,15,-47,3,-7,-92
Cc1ccc(S(=O)(=O)N(CC(=O)N=Nc2c(O)[nH]c3ccccc23)c2cccc(C)c2)cc1,52*,33,17,-2,5,-15
COc1ccccc1C(=O)O/N=C(\N)c1ccccn1,74*,55*,-134,-8,-6,-148
CN(C)S(=O)(=O)c1ccc(N2CCCC2)c(C(=O)NCc2cccc(C(F)(F)F)c2)c1,-7,-2,16,-8,6,9
CCn1c2ccccc2c2cc(C3C(C#N)=C(N)Oc4n[nH]c(COC)c43)ccc21 (configuration not stated),4,-6,89*,-33,-7,19
CC[C@]12c3[nH]c4ccccc4c3CCN1C(=O)C(CC(=O)NCC13CC4CC(CC(C4)C1)C3)C[C@@H]2C(=O)N1CCN(C(=O)c2ccco2)CC1 (some centres not stated),17,13,27,2,4,6
C=CC(=O)Nc1cccc(N(C)c2ccnc(Nc3ccc(N4CCN(C)CC4)cc3)n2)c1,-3,46,38,-36,61*,26
O=C(Nc1ccc(Cl)c(Cl)c1)Nc1nnc(-c2ccncc2)s1,-14,9,24,-56*,76*,4
c1cc(CNc2ccc3c(c2)OCCO3)ccn1,81*,62*,-7,3,-12,28
COc1ccc(/C=C2\Sc3ccc(C(=O)NCCN4CCCCCC4)cc3N(C)C2=O)cc1,-27,27,36,4,10,4
c1ccc2c(NCCc3c[nH]c4ccccc34)c3ccccc3nc2c1,-8,-47,99*,-30,-124,44*
CSc1ccc(Cl)c(C(=O)Nc2ccc(Cl)cn2)c1,-3,-9,15,-2,-9,-28
O=C1c2ccccc2C(=O)C1c1ccc2ccccc2n1,95*,49,53*,-68*,-185,-25
CN(CC(=O)Nc1cccc(F)c1)CC(=O)Nc1cccc(S(=O)(=O)N(C)c2ccccc2)c1,21,12,42,-4,-11,1
COc1ccc(-c2cc(C(=O)N3CCN(c4ccccc4)CC3)no2)cc1,50*,38,-324,2,-11,-283
